Outcome and AC50 data for 40 molecules are collected here from PubChem BioAssay (EPA / NIEHS).

Each structure is given as a SMILES string. Calls of active or inactive are those of the source. How the source made its calls: active means hit-call score of the fitted dose curve at least 0.9, where 1 is the maximum; inactive means score below 0.9.

Read-out in this experiment: matrix metalloproteinase-3 (MMP3), MMP3 (gene 4314)
Briefly: LTEA_HepaRG_MMP3: Life Technologies and Expression Analysis (LTEA) Assay for matrix metalloproteinase-3 (MMP3) using HepaRG (AID 2283519). The note with it: mRNA level, 48 h; actives raise or lower the signal. The method, then: LTEA_HepaRG is a cell based, multiplexed-readout assay that uses HepaRG, a human liver cell line, with measurements taken at 48 hours after chemical dosing on a 96-well plate.LTEA_HepaRG_MMP3 is one of 102 assay component(s) measured in the LTEA HepaRG cell culture assay. It is a marker of Fibrosis.Data from the assay component LTEA_HepaRG_MMP3 was analyzed into 1 endpoint. This assay endpoint, LTEA_HepaRG_MMP3, was analyzed with bidirectional fitting relative to DMSO as the negative control and baseline of activity. Using a type of inducible reporter, measures of mRNA induction for gain or loss-of-signal activity can be used to understand regulation of transcription factor activity. To generalize the intended target to other relatable targets, this assay endpoint is annotated to the protease intended target family, where the subfamily is matrix metalloproteinase.
A total of 1060 chemcials from the ToxCast library were tested in eight-point concentration-response experiments. Cell culture and cytotoxicity assays were conducted at Thermo Fisher Scientific's Custom Services facility (Madison, WI). A single lot of human HepaRG cells (Thermo Fisher Scientific, Frederick, MD) was used for the cell culture experiments. 96-well format collagen type I coated plates of human HepaRG cells were prepared using established methods. Briefly, cryopreserved HepaRG cells were thawed, plated at a density of approximately 100,000 cells/well in HepaRG Thaw, Plate, and General Purpose media (HPRG770, Thermo Fisher Scientific), and incubated for 48 hours. 0.5% DMSO was selected as vehicle control to balance the requisite need of DMSO in HepaRG cultures to maintain differentiation (for example, baseline metabolism, proportions of hepatocytes vs. cholangiocytes), while enabling further hepatic receptor pathway activation (for example, PXR and CAR) in response to chemical exposure. 48 hours after plating, the culture medium was replaced with HepaRG Serum-Free Incudtion Media. Cells were exposed to each test chemical in duplicate and maintained in CO2 incubators for another 48 hours. Chemical plates were thawed to room temperature and 200x concentrations of treatment groups were prepared. 8-point conentration-reponse curves were made with the highest exposure at 100 uM, followed by half-log dilutions, all in 0.5% DMSO. Each test plate contained variouse controls, induction positive controls (1mM phenobarbital), cytotoxicity positive controls ([…] aflatoxin B1), vehicle controls (0.5% DMSO), and total lysis controls (0.5% DMSO). Cell morphology images were taken using an Essen IncuCyte FLR automated microscope, with six 96-well plates imaged in about 24 minutes. Images were captured and exported and JPEG files. Spent culture media was transfered to black-well plates for the LDH assay, and remaining media was sorted at -80 C for later use. Cells were treated with RLT buffer and frozen until shipped for gene expression analysis. Total RNA was isolated from the cell suspension in 75 uL of Buffer RLT (Qiagen, Germantown, MD 20874) by Quintiles/Expression Analysis (Durham, NC) using a custom isolation procedure. Total RNA from each plate well was transferred to a preamplification plate. Fluidigm's 96.96 Dynamic ArrayTM (Fluidigm, Amsterdam, the Netherlands) technology was used for gene expression analyses by quantitative reverse transcription polymerase chain reaction (qRT-PCR, performed by Quintiles/Expression Analysis, Durham, NC)89. Standard TaqManTM Assays (Applied Biosystems/ThermoFisher Scientific, Foster City, CA) were used to assess the expression of 93 genes selected based on their selectivity and sensitivity to important hepatic receptors known to be modulated by environmental chemicals; importance in human hepatocyte functionality; and hepatotoxicity. […]
In the case of `CCc1cc(SCc2sc(-c3ccc(C(F)(F)F)cc3)nc2CN2CCN(c3ccc(OC)cc3)CC2)ccc1OCC(=O)O`, the molecule was classed as inactive.

What is called AC50 is the concentration at which the activity in the assay is half-maximal. As to `Cn1cnc([N+](=O)[O-])c1Sc1ncnc2nc[nH]c12`, the AC50 was 1.9 µM (active).

Take `O=C1OC(=O)C2C3C=CC(C3)C12` (stereo not given): the outcome was inactive.

For the molecule `Clc1nc(Cl)c(Cl)c(Cl)c1Cl`, the result was inactive.

Turning to `CNCc1ccc(NC(=O)c2c[nH]c3c2C(=O)CCC3)cc1`, the molecule was classed as inactive.

As for `C=CCCCCCCCCC(=O)O`, the call was inactive.

Regarding `Cc1ccc(C)c(O)c1`, the outcome was inactive.

In the case of `O=C(O)c1cc(N=Nc2ccc(S(=O)(=O)Nc3ccccn3)cc2)ccc1O`, the outcome was inactive.

Turning to `O=C1CCCCCN1`, the result was inactive.

Regarding `O=C(OC[C@H]1O[C@@H](OC(=O)c2cc(O)c(O)c(OC(=O)c3cc(O)c(O)c(O)c3)c2)[C@H](OC(=O)c2cc(O)c(O)c(OC(=O)c3cc(O)c(O)c(O)c3)c2)[C@@H](OC(=O)c2cc(O)c(O)c(OC(=O)c3cc(O)c(O)c(O)c3)c2)[C@@H]1OC(=O)c1cc(O)c(O)c(OC(=O)c2cc(O)c(O)c(O)c2)c1)c1cc(O)c(O)c(OC(=O)c2cc(O)c(O)c(O)c2)c1`, the AC50 was 15.2 µM (active).

Turning to `O=C(CCCCCCCCc1cccnc1)N1CCC(C=C(c2ccccc2)c2ccccc2)CC1`, the half-maximal activity concentration (AC50) is 86.8 µM (active).

Regarding `CNS(=O)(=O)c1cc(C(=O)N2CCC(CCN3C4CCC3CC(n3c(C)nc5ccccc53)C4)(c3cccc(F)c3)CC2)c(Cl)cc1F` (stereo not given), the result was inactive.

Take `CCCCCCCCO`: the result was inactive.

For the molecule `CCOCCOCCOCCO`, the outcome was inactive.

For the molecule `CC/C(=C\C(=N/O)C(N)=O)C(C)[N+](=O)[O-]` (stereo not given), the call was inactive.

For `CCCCCCCCCCCCc1ccccc1`, the molecule was classed as inactive.

Turning to `C=CC(=C)CCC=C(C)C`, the molecule was classed as inactive.

Consider `CC[C@H]1OC(=O)[C@H](C)[C@@H](O[C@H]2C[C@@](C)(OC)[C@@H](O)[C@H](C)O2)[C@H](C)[C@@H](O[C@@H]2O[C@H](C)C[C@H](N(C)C)[C@H]2O)[C@](C)(O)C[C@@H](C)C(=O)[C@H](C)[C@@H](O)[C@]1(C)O`, for which the molecule was classed as inactive.

`CCOC(=O)COc1ccc2c(c1)CC(NCC(O)c1cccc(Cl)c1)CC2` (stereo not given): the molecule was called inactive.

Regarding `CCOC(=O)CC(CC(=O)OCC)(OC(C)=O)C(=O)OCC`, the result was inactive.

With `CC(C)(O)c1coc(S(=O)(=O)NC(=O)Nc2c3c(cc4c2CCC4)CCC3)c1`, the outcome was inactive.

With `CCCCC(CC)COC(=O)c1ccc(C(=O)OCC(CC)CCCC)cc1` (stereo not given), the result was inactive.

As to `Fc1ccccc1[C@@H](F)COC1CCC(Nc2ncnc3[nH]ncc23)CC1` (stereo not given in full), the concentration at half-maximal activity (AC50) was 50 µM (active).

As to `Oc1ccc2c(c1)-c1ccccc1C2`, the molecule was classed as inactive.

Consider `CC(C)=CCC/C(C)=C/CO`, for which the outcome was inactive.

`CC[C@H]1CC[C@H](NCc2cc3c(cc2OC)[C@H]2C[C@H]2C(=O)N3C)[C@H](c2ccccc2)N1`: the molecule was classed as inactive.

As to `CC(O)CN(CCN(CC(C)O)CC(C)O)CC(C)O` (stereo not given), the result was inactive.

As for `Cc1[nH]cnc1C[C@H]1CCc2c(C)c3ccccc3n2C1=O`, the AC50 is 77.3 µM (active).

For `CCn1nc(Cc2ccccc2)cc1C1CCN(C[C@H]2C[C@H](N(C)[C@@H](C(=O)O)C(C)C)C[C@@H]2c2cccc(F)c2)CC1`, the result was inactive.

On to `Cc1ccc(O)cc1`, for which the call was inactive.

As to `C[C@](N)(Cc1ccc(O)c(O)c1)C(=O)O`, the call was inactive.

For the molecule `CCCC(=O)OCC`, the molecule was classed as inactive.

Consider `CC(C)=CCCC(C)=CC=O`, for which the call was inactive.

In the case of `CC(C)CCCCCCCOC(=O)CCCCC(=O)OCCCCCCCC(C)C`, the result was inactive.

As to `Cc1c(-c2cccnc2)c2ccccc2n1CCCCC(=O)O`, the molecule was classed as inactive.

Turning to `O=C(O)CC(O)C(=O)O` (stereo not given), the result was inactive.

On to `Cc1ccc(S(=O)(=O)O)cc1C`, for which the call was inactive.

As for `CCCCCCCCCCCCCCCO`, the molecule was classed as inactive.

As to `CC(=O)c1ccc2c(c1)[C@H](NC(=O)c1ccc(F)cc1)[C@@H](O)C(C)(C)O2`, the result was inactive.

In the case of `COC(=O)c1c(Cl)c(Cl)c(C(=O)OC)c(Cl)c1Cl`, the outcome was inactive.
